Reference: the supplement of paper PMC10681739

Biological target: T1, ETS1 (UniProt P14921)
T1 sequence: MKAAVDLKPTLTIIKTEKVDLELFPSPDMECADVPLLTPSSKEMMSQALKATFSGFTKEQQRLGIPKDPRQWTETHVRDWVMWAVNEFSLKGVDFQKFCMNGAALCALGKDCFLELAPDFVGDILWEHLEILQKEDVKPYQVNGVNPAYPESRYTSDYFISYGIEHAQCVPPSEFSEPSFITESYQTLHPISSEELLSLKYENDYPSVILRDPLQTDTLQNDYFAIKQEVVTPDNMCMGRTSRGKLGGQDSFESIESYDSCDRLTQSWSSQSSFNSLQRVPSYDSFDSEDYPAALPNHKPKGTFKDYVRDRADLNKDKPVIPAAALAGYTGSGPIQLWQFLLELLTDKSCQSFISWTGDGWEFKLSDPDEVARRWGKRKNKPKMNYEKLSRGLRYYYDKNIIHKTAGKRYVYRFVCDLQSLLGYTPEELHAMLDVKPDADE
Experiment: ETS1 binding intensity (PBM fluorescence) in presence of RUNX1, normalised to ETS1-only experiment (arbitrary fluorescence units); higher = stronger binding
Details: ETS1 concentration 1 nM; RUNX1 concentration 25 nM
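Wherever RUNX1 binding intensity (PBM fluorescence) in presence of ETS1, normalised to RUNX1-only experiment is given: Full-length recombinant human ETS1 or RUNX1 bound to double-stranded 36-bp genomic probes on microarrays, detected by protein-specific primary antibody and Alexa488 secondary, spot fluorescence as median of four replicate spots.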

| Sequence | ETS1 binding intensity |
| --- | --- |
| ACAGAGAAGCTTCCTATTGTGGGATTCACCACCACC | 705 |
| CCAATGGGCAGGCGGAAACCGCGGGCTCGTGCTCCC | 2900 |
| CCGCCGCGCGCCGGATGCTAAGACCGCGATTTCCCC | 7590 |
| GTCGGAAGTGGCCGTGAGCCCAAGCCGCGGTCCCGG | 486 |
| GCTCATTTCCTGGCCGCTCCTGGGCTTCGCGGTGAG | 716 |
| TCTGCCGCCAGCCCATCCGCGACCGCATCCAGATCT | 653 |
| CTGCTGACCAAAACAGGATGTGGTCTACACAAAGTG | 36600 |
| CCTGCCTGAGGCAGGAAGCCGCAGCTGAGGGACGGC | 5390 |
| TGCGCCGGAAGTGCATGAGCTGCCGATGTGGTGCTT | 5410 |
| CAGTGACAGGAAGTGGTTCAGCGGTTGTTTAGGGCT | 9430 |
| TCTGATGTGCCTTCTTCCTGACCACAGCAACTACTA | 511 |
| CTGGGCTCGCCAGGCGGAAGTGGTTGGAGACTGCGT | 9090 |
| ACCTTCTGTTCCCTTCCTCAGACCGCAGGCGAGATG | 835 |
| GGTTTCGCTTCCGGGTTAGGCGGCCGCAGAAGCGTA | 1340 |
| CTGCTGGCGTTCCCGGATGTGCGGTGGCGGTGCTAC | 9340 |
| GGGAGGCCCCATCCTGTGTGGCTGTGGCTTTTGCCT | 451 |
| GATGCTCTAACAGGAAGTGGGTTAAGGAGCTGCACT | 14100 |
| CCTGGGCAAGGCCGGATGCCTGTGGCTTCCAGGCTG | 3350 |
| CTTTCGGGGGCGGAAGTTGCGGTGCATTGTAGGTTC | 20000 |
| ATTTTTCCTTCCTTCTCCCGTCCCCGCAGAGTGCAA | 465 |

| Sequence | ETS1 binding intensity |
| --- | --- |
| GGGCAGGCCGGATGTGGGAGACCACAAAGCCCAAGG | 27500 |
| GCTCCCTGGACAGGATGTGGTGCCGAGTAAACAGCT | 5380 |
| TAAGTGAATTTCCTGCCCGCCTCCGCCCACAGCGTA | 744 |
| GCCTGCACCCTAGTTCCGGTGTGGGTGGAGGGGCCG | 999 |
| GAGGGCTGCTTCCTGCTCTGTGGAGGCCGCAGCGGG | 594 |
| TACAGCTGGAACGTCCTGTGGTTAACATTCTGCTCT | 568 |
| CCCTTCCGCGTGGGTTGCACCTGCTAACCACAGAGC | 866 |
| TTCATTTCTACCTTCCTGTGGTCTTTTTGCCTCCGA | 470 |
| TGGGGAGCAGGAAGCTGGGGGCGGTTGTGGAGGGAC | 1600 |
| ACAGATAGTGATATCCTGTGGTCAATTCCCTCCCCT | 951 |
| CTGAGCCGGGACCGGAAGCCGCACCGCCCCCCGCGC | 21700 |
| GCGCTACAGGAACTTCCTGCGCGGTTGCTGTCGTTG | 1570 |
| TCGTGAAAAAGGAAGTGGATAAAGTGGTTACGGCAA | 3260 |
| TTGTCGGGTATGGGATGTGGGCAGAGAGTATGATGG | 835 |
| CCGTACTTCCGCTTTACTCAGATTTTGGACCGCGGG | 1780 |
| GAAGTCACATCCTGTCTGTTGCGGCAGGGCACAGAG | 1520 |
| GGGTCCTTCCGGGTTTTGTGTCGAATCTGCGGCGGC | 395 |
| AGGTTCCGGCGAAAGTGACCGAAAGTAACCGCCGGG | 518 |
| GACAGAGGAAACTAGGTGTGACAACCACAAACAGCT | 651 |
| GAGCTAGCCACTTCCTCCCCCACAACTACACCCAGG | 914 |

Biological target: RUNX1 (UniProt Q01196)
Sequence (Q01196 whole entry): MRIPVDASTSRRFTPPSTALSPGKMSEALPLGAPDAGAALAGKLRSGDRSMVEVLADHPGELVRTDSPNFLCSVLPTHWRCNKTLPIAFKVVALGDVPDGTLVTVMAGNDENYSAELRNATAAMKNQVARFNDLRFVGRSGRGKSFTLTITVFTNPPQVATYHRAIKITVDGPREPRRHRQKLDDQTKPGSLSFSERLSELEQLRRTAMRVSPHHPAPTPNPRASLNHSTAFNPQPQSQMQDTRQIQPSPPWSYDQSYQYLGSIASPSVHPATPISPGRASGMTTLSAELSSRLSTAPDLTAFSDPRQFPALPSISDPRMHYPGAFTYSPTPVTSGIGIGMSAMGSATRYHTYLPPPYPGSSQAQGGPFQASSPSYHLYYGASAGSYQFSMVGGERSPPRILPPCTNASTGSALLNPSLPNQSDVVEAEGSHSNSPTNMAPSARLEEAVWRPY
Experiment: RUNX1 binding intensity (PBM fluorescence) in presence of ETS1, normalised to RUNX1-only experiment (arbitrary fluorescence units); higher = stronger binding
Details: RUNX1 concentration 2 nM; ETS1 concentration 25 nM
Description: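 Cooperative gcPBM on 36-bp genomic probes with neighbouring ETS1 and RUNX1 sites. Recombinant human RUNX1 (2 nM) was incubated alone or with ETS1 (25 nM) and detected with anti-RUNX1 antibody plus Alexa488 secondary. Values are medians over 4 replicate spots; the RUNX1+ETS1 data were normalised to the RUNX1-only data. The probes sit in constant array flanks that are not printed.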

| Sequence | RUNX1 binding intensity |
| --- | --- |
| ACAGAGAAGCTTCCTATTGTGGGATTCACCACCACC | 942 |
| CCAATGGGCAGGCGGAAACCGCGGGCTCGTGCTCCC | 1350 |
| CCGCCGCGCGCCGGATGCTAAGACCGCGATTTCCCC | 1110 |
| GTCGGAAGTGGCCGTGAGCCCAAGCCGCGGTCCCGG | 951 |
| GCTCATTTCCTGGCCGCTCCTGGGCTTCGCGGTGAG | 1730 |
| TCTGCCGCCAGCCCATCCGCGACCGCATCCAGATCT | 1210 |
| CTGCTGACCAAAACAGGATGTGGTCTACACAAAGTG | 3500 |
| CCTGCCTGAGGCAGGAAGCCGCAGCTGAGGGACGGC | 1280 |
| TGCGCCGGAAGTGCATGAGCTGCCGATGTGGTGCTT | 1220 |
| CAGTGACAGGAAGTGGTTCAGCGGTTGTTTAGGGCT | 3830 |
| TCTGATGTGCCTTCTTCCTGACCACAGCAACTACTA | 1270 |
| CTGGGCTCGCCAGGCGGAAGTGGTTGGAGACTGCGT | 1510 |
| ACCTTCTGTTCCCTTCCTCAGACCGCAGGCGAGATG | 2230 |
| GGTTTCGCTTCCGGGTTAGGCGGCCGCAGAAGCGTA | 1980 |
| CTGCTGGCGTTCCCGGATGTGCGGTGGCGGTGCTAC | 1570 |
| GGGAGGCCCCATCCTGTGTGGCTGTGGCTTTTGCCT | 1020 |
| GATGCTCTAACAGGAAGTGGGTTAAGGAGCTGCACT | 2390 |
| CCTGGGCAAGGCCGGATGCCTGTGGCTTCCAGGCTG | 1060 |
| CTTTCGGGGGCGGAAGTTGCGGTGCATTGTAGGTTC | 2800 |
| ATTTTTCCTTCCTTCTCCCGTCCCCGCAGAGTGCAA | 1520 |

| Sequence | RUNX1 binding intensity |
| --- | --- |
| GGGCAGGCCGGATGTGGGAGACCACAAAGCCCAAGG | 9010 |
| GCTCCCTGGACAGGATGTGGTGCCGAGTAAACAGCT | 1410 |
| TAAGTGAATTTCCTGCCCGCCTCCGCCCACAGCGTA | 1790 |
| GCCTGCACCCTAGTTCCGGTGTGGGTGGAGGGGCCG | 4850 |
| GAGGGCTGCTTCCTGCTCTGTGGAGGCCGCAGCGGG | 1270 |
| TACAGCTGGAACGTCCTGTGGTTAACATTCTGCTCT | 1970 |
| CCCTTCCGCGTGGGTTGCACCTGCTAACCACAGAGC | 1600 |
| TTCATTTCTACCTTCCTGTGGTCTTTTTGCCTCCGA | 2320 |
| TGGGGAGCAGGAAGCTGGGGGCGGTTGTGGAGGGAC | 867 |
| ACAGATAGTGATATCCTGTGGTCAATTCCCTCCCCT | 2280 |
| CTGAGCCGGGACCGGAAGCCGCACCGCCCCCCGCGC | 1770 |
| GCGCTACAGGAACTTCCTGCGCGGTTGCTGTCGTTG | 1180 |
| TCGTGAAAAAGGAAGTGGATAAAGTGGTTACGGCAA | 1460 |
| TTGTCGGGTATGGGATGTGGGCAGAGAGTATGATGG | 797 |
| CCGTACTTCCGCTTTACTCAGATTTTGGACCGCGGG | 3640 |
| GAAGTCACATCCTGTCTGTTGCGGCAGGGCACAGAG | 1750 |
| GGGTCCTTCCGGGTTTTGTGTCGAATCTGCGGCGGC | 1720 |
| AGGTTCCGGCGAAAGTGACCGAAAGTAACCGCCGGG | 967 |
| GACAGAGGAAACTAGGTGTGACAACCACAAACAGCT | 785 |
| GAGCTAGCCACTTCCTCCCCCACAACTACACCCAGG | 3420 |
